Autofluor Jurkat – compound autofluorescence on Jurkat cells, primary screen, artefact control for VLA-4 allosteric ligand project, cell-based, flow cytometry. AID 576, 2007. actives 0.61% (n = 24,000). stronger effect = higher value; 1 = vehicle-only cell background. fluorescence ratio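 (tested at 10 µM compound in the well)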;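 active = fluorescence ratio above 2.44, which is 1 plus 3 SD of all ratios; inconclusive = signal too bright to measure linearly, ratio around 10 or more; inactive = fluorescence ratio below 2.44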;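 also: green fluorescence of cells measured with 488 nm excitation and 530 nm emission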
VLA-4 antagonist – inhibitors of LDV-FITC binding to Mn2+-activated VLA-4, primary screen, Jurkat cells; actives 0.2% (n = 24,000); inhibition, % at 10 µM (by protocol); AID 529, 2006; LDV-FITC binding with Mn2+, flow cytometry; 100% = Mn2+-driven binding gain fully reversed;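 active = inhibition above 50%; inconclusive = compound itself fluorescent, judged against control cell fluorescence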
FPRL1 binder – human FPRL1 ligands by binding competition, primary screen, cell-based, FPR counter-screen, flow cytometry; inhibition, % (concentration not given with the values); actives 0.3% (n = 24,000); N-formyl peptide receptor 2 (Homo sapiens), P25090; FPRL1-expressing cells, fluorescent ligand binding inhibition
Target sequence (P25090 whole entry, looked up): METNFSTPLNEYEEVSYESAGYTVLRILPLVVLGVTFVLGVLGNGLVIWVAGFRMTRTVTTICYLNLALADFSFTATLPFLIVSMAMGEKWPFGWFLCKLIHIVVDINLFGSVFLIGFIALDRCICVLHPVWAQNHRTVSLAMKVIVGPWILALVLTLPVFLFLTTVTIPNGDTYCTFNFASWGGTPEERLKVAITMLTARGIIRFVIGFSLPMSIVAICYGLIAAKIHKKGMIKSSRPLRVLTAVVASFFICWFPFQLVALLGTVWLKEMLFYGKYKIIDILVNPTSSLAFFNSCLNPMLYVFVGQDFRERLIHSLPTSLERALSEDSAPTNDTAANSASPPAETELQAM
VLA-4 allo ag – enhancers of LDV-FITC binding to VLA-4 integrin, primary screen, Jurkat cells, flow cytometry; 24,000 tested, under 10 active; activation, % at 10 µM (by protocol); Integrin alpha-4 (Homo sapiens), P13612; AID 528, 2006;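 active = fluorescent ligand binding to cells raised by more than 40% of the manganese-induced maximum; inconclusive = compound's own fluorescence above 85% of the ligand control signal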
Proteasome disasm – inhibitors of ATP-driven 26S proteasome dissociation, primary screen, biochemical, bead-based flow cytometry, GFP-tagged proteasome; anti-FLAG beads, GFP-proteasome disassembly; inhibition of disassembly, % (concentration not given with the values); actives 0.2% (n = 24,000); AID 751, 2007;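 active = inhibition of disassembly above about 33%, limit read from the data; inconclusive = likely self-fluorescent, control bead median signal at least 40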;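 also: higher percent means more bead fluorescence retained so stronger block of disassembly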
FPR binder – human FPR ligands by binding competition, primary screen, cell-based, FPRL1 counter-screen, flow cytometry; fMet-Leu-Phe receptor (Homo sapiens), P21462; FPR-expressing cells, fluorescent ligand binding; inhibition, % (test concentration not listed); actives 0.74% (n = 24,000); AID 440, 2006
Target sequence (P21462 whole entry, looked up): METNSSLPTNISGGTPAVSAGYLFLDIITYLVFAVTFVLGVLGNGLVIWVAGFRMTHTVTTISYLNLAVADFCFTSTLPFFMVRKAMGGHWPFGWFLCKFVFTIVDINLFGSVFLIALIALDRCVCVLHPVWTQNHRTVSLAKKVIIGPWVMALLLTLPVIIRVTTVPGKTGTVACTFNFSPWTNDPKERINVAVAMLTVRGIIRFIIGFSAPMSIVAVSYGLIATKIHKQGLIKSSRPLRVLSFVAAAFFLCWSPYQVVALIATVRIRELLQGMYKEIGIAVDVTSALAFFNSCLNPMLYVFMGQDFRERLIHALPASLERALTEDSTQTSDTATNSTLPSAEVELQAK
Each line names hits and unclear results; the compound was inactive in the other large screens. This is a sample that favours compounds with a hit; in the whole collection about 1.9% have one here. Rule as the data show it, unless noted: active = inhibition above about 30%; inconclusive = no clear call, values can overlap the other calls; inactive = below that.

CCOC(=O)Cn1c(=O)oc2cc(S(=O)(=O)NCc3ccccn3)ccc21	Autofluor Jurkat 3.6, VLA-4 antagonist inconclusive, VLA-4 allo ag inconclusive
O=C(C1=C(O)C(=O)N(CCOCCO)C1c1cccs1)c1cccs1 (stereo not given)	FPR binder 71 (no result: Autofluor Jurkat, VLA-4 antagonist, VLA-4 allo ag, Proteasome disasm)
Cc1cccc(N2C(=O)CC(N(C(=O)c3ccco3)c3cccc(C)c3)C2=O)c1 (stereo not given)	none
CCCCCNC(=O)c1ccc2c(=O)[nH]c3c(C(=O)NCC4CCCO4)sc(=S)n3c2c1 (stereo not given)	VLA-4 antagonist inconclusive, VLA-4 allo ag inconclusive, FPR binder 40
Cc1ccc(C(=O)C2=C(O)C(=O)N(Cc3ccccc3)C2c2cccnc2)o1 (stereo not given)	FPR binder 32 (no result: Autofluor Jurkat, VLA-4 antagonist, VLA-4 allo ag, Proteasome disasm)
O=C1C(C23CC4CC(CC(C4)C2)C3)C(=O)N(c2ccccc2)N1c1ccccc1	FPR binder 73 (no result: Proteasome disasm)
c1ccc2c(c1)nc(NCC1CCCO1)c1nnnn12 (stereo not given)	Autofluor Jurkat 5, VLA-4 antagonist inconclusive, VLA-4 allo ag inconclusive
CCOc1ccccc1N1CCN(c2nc(N)c(C#N)c(CC#N)c2C#N)CC1	Autofluor Jurkat 5.2, VLA-4 antagonist inconclusive, VLA-4 allo ag inconclusive
Cc1ccc(C2C3=C(CC(C)(C)CC3=O)Nc3[nH]c(=S)[nH]c(=O)c32)cc1 (stereo not given)	FPR binder 35
COc1ccccc1C1/C(=C(\O)c2ccc3c(c2)OCCO3)C(=O)C(=O)N1CCCN(C)C (stereo not given)	none (no result: Autofluor Jurkat, VLA-4 antagonist, VLA-4 allo ag, Proteasome disasm)
C=CCN1C(=O)C2(/C(=C(\O)c3ccc4c(c3)OCCO4)C(=O)C(=O)N2CCCOC)c2ccccc21 (stereo not given)	FPR binder 32
O=C(C1=C(O)C(=O)N(c2ncccn2)C1c1ccc(Cl)c(Cl)c1)c1ccco1 (stereo not given)	FPR binder 45 (no result: Autofluor Jurkat, VLA-4 antagonist, VLA-4 allo ag, Proteasome disasm)
CN(C)S(=O)(=O)c1ccc(/C(O)=C2/C(=O)C(=O)N(CCN3CCCCC3)C2c2cccnc2)cc1 (stereo not given)	none
COc1cc(C2C(C(=O)c3ccco3)=C(O)C(=O)N2CCc2ccccc2)ccc1O (stereo not given)	FPR binder 63 (no result: Autofluor Jurkat, VLA-4 antagonist, VLA-4 allo ag, Proteasome disasm)
Cc1ccc(NC(=O)c2ccc(NS(=O)(=O)c3c(C)noc3C)cc2)cc1C	none
Cc1ccc(/C(O)=C2\C(=O)C(=O)N(CC(C)O)C2c2ccc(N(C)C)cc2)cc1 (stereo not given)	FPR binder 36 (no result: Autofluor Jurkat, VLA-4 antagonist, VLA-4 allo ag, Proteasome disasm)
COCCN1C(=O)C(O)=C(C(=O)c2ccco2)C1c1cccc(Oc2ccccc2)c1 (stereo not given)	FPR binder 72 (no result: Autofluor Jurkat, VLA-4 antagonist, VLA-4 allo ag, Proteasome disasm)
Cc1ccc(/C(O)=C2\C(=O)C(=O)N(c3cc(C)on3)C2c2cccc(Br)c2)cc1 (stereo not given)	FPR binder 40 (no result: Autofluor Jurkat, VLA-4 antagonist, VLA-4 allo ag, Proteasome disasm)
O=C(Cc1ccc(-n2cccc2)cc1)N1CCc2ccccc21	Autofluor Jurkat 4.9, VLA-4 antagonist inconclusive, VLA-4 allo ag inconclusive
COc1ccccc1CNC(=O)c1cc2c(=O)n(C)c3ccccc3c2n1C	none
CCOc1ccc(-n2c(=S)sc3c(=O)[nH]c(SCC(=O)NCc4ccco4)nc32)cc1	none
O=C(c1cc2c(=O)oc3ccccc3c2s1)N1CCN(c2ccccn2)CC1	VLA-4 antagonist inconclusive, VLA-4 allo ag inconclusive
Cc1ccc(C2/C(=C(/O)c3ccc(Br)cc3)C(=O)C(=O)N2Cc2ccco2)o1 (stereo not given)	FPR binder 31 (no result: Autofluor Jurkat, VLA-4 antagonist, VLA-4 allo ag, Proteasome disasm)
Cc1cc(N2C(=O)C(=O)/C(=C(/O)c3ccc(F)cc3)C2c2cccc(Br)c2)no1 (stereo not given)	none (no result: Autofluor Jurkat, VLA-4 antagonist, VLA-4 allo ag, Proteasome disasm)
CN1CCN(c2ccccc2NC(=O)C(Cc2ccccc2)n2cccc2)CC1 (stereo not given)	none
COc1ccc(OC)c(NC(=O)C2C3CCC(C3=C(C)C)C2C(=O)O)c1 (stereo not given)	FPR binder 38 (no result: Autofluor Jurkat, VLA-4 antagonist, VLA-4 allo ag, Proteasome disasm)
O=C(Nc1ccon1)c1cnc2sccn2c1=O	Autofluor Jurkat 2.5, VLA-4 antagonist inconclusive, VLA-4 allo ag inconclusive
CCOc1nc(Nc2ccc(-c3nc4ccccc4o3)cc2)nc(N2CCOCC2)n1	VLA-4 antagonist inconclusive, VLA-4 allo ag inconclusive
CC(C)C(CO)NC(=O)CC(=O)NC(CO)C(C)C (stereo not given)	none
Cn1cc(C(=O)NCCN2CCN(c3ccccc3F)CC2)c2c3ccccc3n(C)c2c1=O	none
COc1cc(C2C(C(=O)c3ccc(C)o3)=C(O)C(=O)N2c2cc(C)on2)cc(Br)c1O (stereo not given)	none
Cc1ccc(NC(=O)C2C(=O)N(CCO)C3(C)CC2c2ccccc2O3)cc1 (stereo not given)	FPRL1 binder 40, FPR binder 31
CN1C2C=C3C(C#N)=C(N)C(C#N)(C#N)[C@@H](c4ccc(Cl)cc4)[C@@H]3C1CC2 (stereo not given in full)	VLA-4 antagonist inconclusive
C=C(C)C1Cc2c(C)nn(-c3nc(C)cc(C)n3)c2C1 (stereo not given)	VLA-4 antagonist 54
N[C@@H](Cc1ccc(O)c(I)c1)C(=O)O	FPR binder 51
CN1CC=C2C(C#N)=C(N)C(C#N)(C#N)C(Cc3ccccc3)C2C1 (stereo not given)	Autofluor Jurkat 2.6, VLA-4 antagonist inconclusive, VLA-4 allo ag inconclusive
C=CCN(C1CCCCC1)S(=O)(=O)c1ccc2c(c1)oc(=O)n2C	VLA-4 antagonist inconclusive, VLA-4 allo ag inconclusive
COc1ccc(CCN2C(=O)C(O)=C(C(=O)c3ccco3)C2c2cccs2)cc1OC (stereo not given)	FPRL1 binder 31, FPR binder 82 (no result: Autofluor Jurkat, VLA-4 antagonist, VLA-4 allo ag, Proteasome disasm)
Cc1cc2ncc(-c3ccc(Cl)cc3)c(N)n2n1	none
CC(C)Cn1c(=O)c(C2=NS(=O)(=O)c3ccccc3N2)c(O)c2ccccc21	VLA-4 antagonist 59
COC(=O)c1nnn(CC(=O)Nc2cccc(Cl)c2C)c1C(=O)OC	none
COc1ccc(OC)c(C2C(C(=O)c3cc4ccccc4o3)=C(O)C(=O)N2c2cc(C)on2)c1 (stereo not given)	FPR binder 33 (no result: Autofluor Jurkat, VLA-4 antagonist, VLA-4 allo ag, Proteasome disasm)
CC(=O)c1c(C)nc(-c2ccc(Cl)cc2)nc1N=CN(C)C	Autofluor Jurkat 3.2, VLA-4 antagonist inconclusive, VLA-4 allo ag inconclusive
Cn1c(=O)c2c3c(sc2n2c(SCC(=O)c4ccc(Cl)cc4)nnc12)COC(C)(C)C3	none
Cc1cc(N2C(=O)C(O)=C(C(=O)c3ccco3)C2c2cccnc2)no1 (stereo not given)	FPRL1 binder 30 (no result: Autofluor Jurkat, VLA-4 antagonist, VLA-4 allo ag, Proteasome disasm)
COc1cccc(-c2nc(-c3ccc(NC(=O)Cc4ccccc4OC)cc3)no2)c1	none
COc1ccc(-c2nc(-c3ccc(Br)o3)no2)cc1OC	FPRL1 binder 31
N#C[C@@H]1[C@@H]2C(=O)N(c3ccc4c(c3)OCCO4)C(=O)[C@@H]2C2c3ccccc3C=CN21 (stereo not given in full)	Autofluor Jurkat 5.2, VLA-4 antagonist inconclusive, VLA-4 allo ag inconclusive
COc1cc(C2C(C(=O)c3ccco3)=C(O)C(=O)N2Cc2cccnc2)cc(OC)c1OC (stereo not given)	none (no result: Autofluor Jurkat, VLA-4 antagonist, VLA-4 allo ag, Proteasome disasm)

Bioassay records: PubChem, NMMLSC
